About 14,000 (4.5%) of roughly 310,000 compounds showed an effect of 50% or more. Effects have a minus sign here. The sample as a whole holds a higher share of strong results than the screen did.
Target: human ether-à-go-go-related gene (hERG) potassium channel (human, UniProt Q12809)
Test: primary screen, population patch clamp on CHO cells stably expressing hERG; higher = less effect of the substance
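Also: peak tail current of the secondary pulse compared with the same well before compound.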

Chain of human ether-à-go-go-related gene (hERG) potassium channel (Q12809 whole entry, looked up): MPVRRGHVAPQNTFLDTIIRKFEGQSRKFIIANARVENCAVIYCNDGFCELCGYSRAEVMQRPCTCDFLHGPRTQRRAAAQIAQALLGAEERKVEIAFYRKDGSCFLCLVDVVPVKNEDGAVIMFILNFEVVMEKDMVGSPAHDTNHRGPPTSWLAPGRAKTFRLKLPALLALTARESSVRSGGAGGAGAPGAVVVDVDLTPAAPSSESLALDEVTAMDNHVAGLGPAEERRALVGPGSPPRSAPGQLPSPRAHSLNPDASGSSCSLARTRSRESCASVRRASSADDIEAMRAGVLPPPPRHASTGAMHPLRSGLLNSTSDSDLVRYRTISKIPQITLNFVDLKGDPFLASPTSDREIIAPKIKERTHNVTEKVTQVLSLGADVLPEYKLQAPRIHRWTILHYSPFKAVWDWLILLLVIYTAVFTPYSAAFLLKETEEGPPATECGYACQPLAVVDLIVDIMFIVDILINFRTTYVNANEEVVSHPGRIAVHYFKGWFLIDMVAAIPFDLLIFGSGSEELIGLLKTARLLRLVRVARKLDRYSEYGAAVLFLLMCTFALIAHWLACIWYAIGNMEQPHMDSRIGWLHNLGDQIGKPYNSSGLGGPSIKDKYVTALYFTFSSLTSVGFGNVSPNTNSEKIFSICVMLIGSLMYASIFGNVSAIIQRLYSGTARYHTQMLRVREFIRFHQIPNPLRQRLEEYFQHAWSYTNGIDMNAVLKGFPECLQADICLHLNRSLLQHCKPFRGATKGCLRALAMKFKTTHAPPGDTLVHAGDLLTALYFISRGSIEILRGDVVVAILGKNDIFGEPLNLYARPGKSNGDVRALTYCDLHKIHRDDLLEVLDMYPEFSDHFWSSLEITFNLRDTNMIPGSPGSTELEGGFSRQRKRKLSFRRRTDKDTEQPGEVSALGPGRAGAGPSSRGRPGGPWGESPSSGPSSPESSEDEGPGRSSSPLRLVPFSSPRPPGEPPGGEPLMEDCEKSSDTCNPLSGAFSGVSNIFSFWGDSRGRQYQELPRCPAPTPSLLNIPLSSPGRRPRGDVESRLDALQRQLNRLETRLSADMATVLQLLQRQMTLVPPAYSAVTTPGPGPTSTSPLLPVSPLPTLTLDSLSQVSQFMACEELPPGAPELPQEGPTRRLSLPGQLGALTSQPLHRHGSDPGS

SMILES	hERG current change (%, negative = inhibition) at 10uM [%]
CCc1nn(CC(=O)NCCCN(CC)CC)c(=O)c2cc3sc(C)cc3n12	7.73
Cc1ccccc1CN1C(=O)c2ccccc2Sc2ccc(C(=O)NCCCN3CCOCC3)cc21	-62.9
O=c1[nH]c(/C=C\c2ccccc2F)nc(O)c1[N+](=O)[O-]	17.5
Cc1ccccc1Nc1c(-c2ccc(N3CCOCC3)cc2)nc2cnccn12	-1.1
CCOC(=O)C1=C(C)NC(=O)CC1c1ccccc1OC (stereo not drawn)	7.62
COc1ccc(N2C(=O)C3C(C2=O)C3(c2ccccc2)c2ccccc2)cc1 (stereo not drawn)	0.0654
COc1cc2nc(CN3CCN(S(=O)(=O)c4ccc(C)c(C)c4)CC3)[nH]c(=O)c2cc1OC	-16.8
O=C(Nc1ccc(Nc2ccccc2)cc1)c1c(Cl)cccc1Cl	12.3
COc1cccc(-c2nnc(NC(=O)c3ccc4ncsc4c3)o2)c1	-8.13
CCCCN(C(=O)c1ccc2c(c1)OCO2)c1c(N)n(CC(C)C)c(=O)[nH]c1=O	-6.58
CCOc1cc(C(=O)O/N=C(\N)c2ccc([N+](=O)[O-])cc2)cc(OCC)c1OCC	-16
O=S(=O)(Nc1cccc2c1CCCC2)c1ccc(Cl)cc1	-9.87
CCC1CCCCN1C(=O)CCS(=O)(=O)c1ccccc1 (stereo not drawn)	13.7
CNc1nnc(-c2ccncc2)s1	-0.587
Cc1ccc(C(=O)N/C(=C/c2cccs2)C(=O)NCC2CCCO2)cc1 (stereo not drawn)	-9.01
Cc1ccc(NC(=O)C(=O)NCC2CCN(C(=O)c3cccc([N+](=O)[O-])c3)CC2)cc1	-16.5
CCn1c2c(c3cc(C(=O)O)ccc31)CCCC2=O	18.5
CCCNC(=O)Cc1c(C)n(C(=O)c2ccc(Cl)cc2)c2ccc(OC)cc12	14.6
COc1ccc(OCC(=O)Nc2ccc3c(c2)nc(CCN2CCCCC2)n3C)cc1	-65.5
COc1ccc(CN2C(=O)CN(C3CCCCCC3)C(=O)C2c2ccc(F)cc2)cc1 (stereo not drawn)	3.27
CCOC(=O)c1nc(NCc2cccc(OC)c2)c2ccccc2n1	-13.5
Cc1nnc(SCC(=O)Nc2cccc([N+](=O)[O-])c2)n1CC1CCCO1 (stereo not drawn)	-13
O=C(OCc1cccc(Cl)c1)c1cc([N+](=O)[O-])ccc1N1CCOCC1	-38.7

SMILES	hERG current change (%, negative = inhibition) at 10uM [%]
CC(C)(C)N(NC(=O)OCc1ccccc1)C(=O)c1ccccc1Cl	-17.5
Cc1cc(C)c(C(=O)O)c(Cl)n1	5.94
c1csc(CNc2nc(-c3cccs3)nc3ccccc23)c1	-6.81
CCOC(=O)c1ncn2c1CN(C)C(=O)c1cc(F)ccc1-2	8.55
Cc1ccc(-c2cc(C(=O)NC3CCN(Cc4ccccc4)CC3)c3ccccc3n2)cc1	7.42
Cc1ccc(-n2cc(-c3ccccc3)c3c(N4CCN(C)CC4)ncnc32)cc1	-9.95
O=[N+]([O-])c1cccc(N/N=C/c2cccc(O)c2O)c1	16.7
OCCC1CN(Cc2ccc3nsnc3c2)CCN1CCc1ccccc1 (stereo not drawn)	-82.2
COc1ccc(-n2c(CN3CCC(C(N)=O)CC3)nc3ccc([N+](=O)[O-])cc3c2=O)c(OC)c1	-3.9
CCOc1ccc(N(C(=O)c2cnccn2)C(C(=O)NC2CCCCC2)c2ccc(O)cc2)cc1 (stereo not drawn)	10.4
FC(F)(F)c1cccc(Nc2nc(N3CCOCC3)nc(N3CCOCC3)n2)c1	15.6
CCOC(=O)c1ccc(S(=O)(=O)N2CCC(C(=O)NCc3ccccc3OC)CC2)cc1	-22.5
CC(NC1CCN(Cc2ccccc2)CC1)c1ccc(F)cc1 (stereo not drawn)	3.46
CC(Oc1ccccc1)C(=O)NNS(=O)(=O)c1ccc([N+](=O)[O-])cc1 (stereo not drawn)	13.4
CCOc1ccccc1NC(=O)c1cc(CC(C)C)oc1C	-0.536
COc1cccc(NC(=O)c2cn(C)c(=O)c3cc(OC)c(OC)cc23)c1	6.54
Cc1ccc(CN2CCN(CC(=O)NCc3ccc(Cl)cc3)C2=O)cc1	-50.4
CCOC(=O)c1cc2c(ccn2C)n1Cc1ccccc1C	11.8
C#CCOCCOCCOCCNc1nc(N2CCN(C(=O)[C@H]([C@@H](C)CC)n3cc([C@@H](N)CO)nn3)CC2)nc(N2CCN(C(=O)[C@H](Cc3ccc(O)cc3)n3cc([C@@H](N)C(C)CC)nn3)CC2)n1.Cl (stereo partly drawn)	0.411
COc1ccc(C2C(C#N)=C(N)Oc3c2c(-c2ccccc2)nn3-c2ccccc2)c(OC)c1OC (stereo not drawn)	-1.15
COc1cccc(-c2ccc(NC(=O)C3CCCN(Cc4cnc(C)n4C)C3)cc2)c1 (stereo not drawn)	-74.3
Cc1ccc(NC(=O)c2cc(S(=O)(=O)N(C)C)ccc2N2CCCC2)cc1S(=O)(=O)N(C)C	-26.5
COC(=O)C1CCN(C(=O)COC(=O)c2oc3ccc(OC)cc3c2C)CC1	-17.3

SMILES	hERG current change (%, negative = inhibition) at 10uM [%]
COc1ccc(CN2CCC(C(=O)Nc3ccc(Oc4cccnc4)cc3)CC2)c(C)c1C	-36.8
CCN(CC(=O)Nc1ccccc1OC)C(=O)C1CCCC1	0.547
Cc1cccc(Nc2nc(N)nc(CC(=O)CSc3ccc(Cl)cc3)n2)c1	4.27
CCc1c(C)nc2ncnn2c1N1CCC(C(=O)Nc2cccc(C(C)=O)c2)CC1	-22.6
CN1CCN(S(=O)(=O)c2cccc([N+](=O)[O-])c2)CC1	18.7
Cc1ccc(-c2nc(CSCC(=O)N3CCN(C(=O)c4ccco4)CC3)c(C)o2)cc1	-32.7
O=C(Nc1cc(-c2ccccc2)sc1C(=O)O)c1cccc(F)c1	33.5
O=S(=O)(c1ccc2c(c1)OCCO2)N1CCC(n2cnc3cc(F)ccc32)CC1	-62.4
COC(=O)CNC(=O)c1cc(-c2ccncc2)nc2c(C)c(Cl)ccc12	-27.9
CC(=O)c1ccc(NC(=O)COc2ccccc2C(=O)Nc2ccccc2)cc1	9.66
CSCCC(NS(=O)(=O)c1cc(C(=O)O)ccc1Cl)C(=O)O (stereo not drawn)	45
CC(=O)c1ccc(Nc2ccc(-c3ccccc3C)nn2)cc1	-17.5
CCOC(=O)C1(CCc2ccccc2)CCN(Cc2ccc(O)cc2)CC1	-83.4
CCC(=O)N1CCN(c2ccc(NC(=O)c3ccc(Br)o3)cc2)CC1	-26.9
CCOc1[nH]n(-c2ccccc2)c(=O)c1C=Nc1ccccc1	-2.58
COc1ccc(CCN2CCCC(CN(C)C(=O)c3ccoc3)C2)cc1 (stereo not drawn)	-72.9
O=C(O)C(=O)O.c1ccc2c(OCCCN3CCCCCC3)cccc2c1	-65.8
COc1ccc(NC(=O)CN(C)C(=O)c2ccc(N3CCCC3)c([N+](=O)[O-])c2)cc1	-54
O=C(CN1C(=O)S/C(=C\c2ccc(O)c([N+](=O)[O-])c2)C1=O)Nc1ccc(N2CCOCC2)cc1	12.2
OCCN1CCN(Cc2cc(Br)cc(Br)c2O)CC1	-60.8
CC(C)(C)n1ncc2c(=O)n(CC(=O)c3ccccc3)cnc21	-10.4
Cc1cc(C)cc(NC(=O)C(NCC2CCCO2)c2ccccc2)c1.O=C(O)C(=O)O (stereo not drawn)	-35.5
O=C(NCCc1ccccc1)c1ccc(-n2cnnn2)cc1	-4.78

SMILES	hERG current change (%, negative = inhibition) at 10uM [%]
CCN(CC)CCNc1nc(-c2ccco2)c2c(c1C#N)CC(C)(C)OC2	-62.6
CCOc1ccc(NC(=O)c2ccc(-n3cccn3)nc2)cc1	18.7
CC(=O)Nc1cc(C(=O)N2CCc3ccccc3C2)ccc1Sc1ccc(Cl)cc1	-45
O=c1cc(CN2CCN(S(=O)(=O)c3ccc4c(c3)OCCO4)CC2)c2ccc(O)cc2o1	-4.32
COC(=O)c1ccc(C23CC4(C2)[C@H](CN(Cc2cccnc2)[C@@H]4c2ccccc2)C3c2ccccc2)cc1 (stereo partly drawn)	12.8
CC(C)(C)c1ccc(OCC(O)CN2CCc3ccccc3C2)cc1.Cl (stereo not drawn)	-50.3
CCN(Cc1ccccc1)C(=O)C(C)OC(=O)c1cc(S(=O)(=O)Nc2c(C)n(C)n(-c3ccccc3)c2=O)ccc1C (stereo not drawn)	-19.3
O=S(=O)(c1ccc(F)cc1)N1CCCC(c2nc(-c3ccc(F)cc3)no2)C1 (stereo not drawn)	-13.9
CC(C)N1CCN(CC2COc3ccccc3O2)CC1.Cl (stereo not drawn)	-19.4
Cn1cc(-c2ccccc2C(N)=O)c(=O)c2ccccc21	5.37
O=C(/C=C/c1ccc(N2CCOCC2)cc1)c1ccccc1	-1.16
Cc1ccc(C(=O)c2cn[nH]c2-c2ccccc2O)cc1	14.4
O=C(CN1C(=O)c2cccc3cccc(c23)C1=O)N1CCCCCC1	9.58
CCN(CC)CCN(Cc1cc2cc(C)ccc2[nH]c1=O)C(=S)NCc1ccco1	-43.4
Cc1ccc2c(c1)[C@@H]1CN(C)CC[C@@H]1N2S(=O)(=O)c1ccc([N+](=O)[O-])cc1.Cl	-75
O=C(N/N=C/c1cccc([N+](=O)[O-])c1)C1CC(=O)N(c2ccc(F)cc2)C1 (stereo not drawn)	-65.8
C[C@@H](C(=O)Nc1ccc2ccccc2c1)[C@H]1C[C@]1(C)[C@H](NC(=O)c1cnccn1)c1ccccc1	-4.43
CN(CCC#N)C(=S)Nc1ccc(Oc2ccccc2)cc1	-28.6
C=CCc1ccccc1OCC(O)CN1CCN(c2ccccc2OC)CC1.Cl (stereo not drawn)	-75.2
CCn1c(COc2ccc(=O)n(-c3ccccc3)n2)nnc1SCc1ccc(C)cc1	-59.9
CCOC(=O)CN1C(=O)C(O)(CC(=O)c2cccc(OC)c2)c2ccccc21 (stereo not drawn)	5.13

— article PMC4336329 (PLoS ONE, 2015)
